Experimental data: PubChem BioAssay (NCATS)
Several values for one entry are separate records, joined by “and”; a condition that tells them apart may be missing. Identical values can stand only once. Results filed as inconclusive are left out. Entries that show only a call come without a potency. Some compounds were tested as several samples or in several runs, with calls that do not always agree. Activity calls are given as the source filed them. Unless noted, calls come from the whole dose curve; as a rule, active = well fitted curve in the direction sought with a large enough effect; inconclusive = small, poorly fitted or top-dose-only effect, or another doubt; inactive = no such curve, though single readings can be large; an effect the other way counts as inactive or inconclusive.

Assays:
[1] = AP1 Signaling Pathway (AID 357; active = well fitted curve in either direction with a large enough effect, not every such curve was filed as active;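 note: ME-180 reporter cells stimulated with EGF at its EC50 level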); conditions: ME-180 AP-1-bla reporter, EGF-induced, beta-lactamase ratio, 5 h
Outline: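 Modulation of EGF-driven AP-1 transcription was assessed with a beta-lactamase reporter in ME-180 cells. Compound and EC50 EGF were co-incubated 5 hours at 37 °C before 2.5-hour CCF4 loading at room temperature and dual-emission reading.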

[2] = NFAT Signaling Pathway (AID 444; active = well fitted curve in either direction with a large enough effect, not every such curve was filed as active;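 note: carbachol stimulus at about its EC50 of 1 µM final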); conditions: Jurkat NFAT-bla M1, carbachol, beta-lactamase ratio, 5 h
Outline: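 Jurkat cells carrying an NFAT-driven β-lactamase reporter and co-transfected muscarinic M1 receptor were treated with compound plus carbachol (1 uM final, an EC50 level) for 5 h at 37 °C. CCF4 loading followed for 1 h at RT; 460/530 nm ratio gave %activity.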

[3] = Stat Signaling Pathway (AID 446; active = well fitted curve in either direction with a large enough effect, not every such curve was filed as active;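 note: ME-180 cervical cancer cells given 40 pM IL-6 alongside compound; SIE-controlled beta-lactamase reporter measured as 460/530 nm FRET emission ratio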); conditions: ME-180 SIE beta-lactamase reporter, IL-6 stimulated, 5 h
Outline: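 ME-180 SIE-bla cells; overnight plating; cpd + IL-6 40 pM, 5 h, 37 C; LiveBLAzer 2.5 h RT; 460/530 nm emission ratio. Normalized to 300 pM IL-6 and 125 nM JAK inhibitor controls.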

[4] = target: 3',5'-cyclic-AMP phosphodiesterase 4B (Homo sapiens) (UniProt Q07343); assay: qHTS Assay for Inhibitors of PDE-IV (AID 607; active = well fitted activation curve with a large enough effect in the main read-out, with a control signal flat, not every such curve was filed as active); conditions: HEK293 ACTOne CNG channel cells, membrane potential fluorescence; series mostly up to 22.9 µM
Outline: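 ACTOne HEK293 cells carry a modified cAMP-gated CNG channel and express endogenous PDE4; plated 1000 cells/well, compounds up to 22.9 uM final. Membrane-potential dye fluorescence (ex 535/em 590) was read; parental cells received 10 uM forskolin + 100 uM RO 20-1724.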

[5] = target: Cytochrome P450 1A2 (Homo sapiens) (UniProt P05177); assay: p450-cyp1a2 (AID 410; calls by dose curve; note: potency is the fitted concentration of half-maximal effect); conditions: recombinant CYP1A2, luciferin-ME demethylation, luminescence; series mostly up to 57 µM
Outline: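 Luminescent readout of luciferin formed from Luciferin-ME by human CYP1A2; data normalized against complete inhibition by 57 uM furafylline. Enzyme 20nM, substrate 100uM at Km, 100mM KPO4 buffer, 60 min reaction at room temperature.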

[6] = target: Cytochrome P450 3A4 (Homo sapiens) (UniProt P08684); assay: qHTS Assay for Activators of Cytochrome P450 3A4 (AID 885); conditions: recombinant CYP3A4, Luciferin-PPXE luminescence, 60 min; series mostly up to 57.1 µM; note: nearly all actives have a fitted effect of over 65% in size
Outline: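 20nM CYP3A4 + 25uM Luciferin-PPXE (=KM), 200mM KPO4; cpd 10 min RT; NADPH regen, 60 min RT; stop w/ detection buffer, 20 min; luminescence. Normalized to 57 uM ketoconazole.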

[7] = target: Glutathione peroxidase 1 (Homo sapiens) (UniProt P07203); assay: Primary qHTS Assay for Inhibitors of Recombinant Selenoprotein Glutathione Peroxidase 1 (GPX1) (AID 1845191); conditions: recombinant GPX1, GR-coupled NADPH fluorescence, 15 min; series mostly up to 48.8 µM; note: nearly all actives have a fitted effect of over 65% in size
Outline: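 Recombinant GPX1 (10 nM final) was preincubated with compound for 30 min at room temperature, then reacted with 1 mM GSH, 0.5 mM CHP, 0.5 mM NADPH and 100 nM glutathione reductase; NADPH fluorescence (340/450 nm) was read at 0 and 15 min.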

[8] = Primary qHTS for inhibitors of nuclear receptor binding SET domain protein 2 (NSD2) in an isogenic RCH-ACV NSD2 p.E1099K mutant (9B) (AID 1645876); conditions: RCH-ACV NSD2 E1099K (9B) viability, CellTiter-Glo, 72 h; series mostly up to 44.9 µM; note: nearly all actives have a fitted effect of over 70% in size; note: potency is the fitted concentration of half-maximal effect
[9] = Primary qHTS for inhibitors of nuclear receptor binding SET domain protein 2 (NSD2) in an RCH-ACV wild type WT cells (2C) (AID 1645877); conditions: RCH-ACV (leukaemia line) NSD2 WT (2C) viability, CellTiter-Glo, 72 h; series mostly up to 44.9 µM; note: nearly all actives have a fitted effect of over 70% in size; note: potency is the fitted concentration of half-maximal effect
[10] = qHTS drug screen for cell cycle checkpoint inhibitors in PARPi-resistant BRCA-mutant ovarian cancer cell lines. (AID 1963452; calls by dose curve); conditions: PEO1/OlaR viability, CellTiter-Glo luminescence, 96 h, stronger effect = lower value
Outline: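 PEO1, PEO4 and PEO1/OlaR ovarian cancer cells, 600 per well, exposed 96 h at 37C to a dilution series. Viability read by CellTiter-Glo luminescence, normalized to DMSO and empty wells; activity summarized as Z-AUC.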

[11] = target: Cytochrome P450 2D6 (Homo sapiens) (UniProt P10635); assay: qHTS Assay for Inhibitors and Substrates of Cytochrome P450 2D6 (AID 891); conditions: recombinant CYP2D6, luciferin-ME EGE luminescence; series mostly up to 57.1 µM; note: nearly all actives have a fitted effect of over 60% in size; note: potency is the fitted concentration of half-maximal effect;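 for activity change, negative = inhibition: luciferin methyl ether substrate demethylated by CYP2D6 with NADPH regeneration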
Outline: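 Human CYP2D6 (5 nM) with 30 uM Luciferin-ME EGE (at Km) in 100 mM KPO4, compound preincubated 10 min, then NADPH regeneration system for 60 min at room temperature. Luciferin read by luminescence; normalized to 1.43 uM quinidine.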

[12] = target: Guanine nucleotide-binding protein G(i) subunit alpha-1 (Homo sapiens) (UniProt P63096); assay: qHTS Assay for Inhibitors of RGS12 GoLoco Motif Activity (Green Fluorophore) (AID 879); conditions: Galphai1/FITC-RGS12 GoLoco peptide, fluorescence polarization; series mostly up to 57.1 µM;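 note: negative values mean loss of peptide binding seen as reduced polarization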
Outline: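 Fluorescence polarization assay: 50 nM Gαi1 with 10 nM FITC-labeled RGS12 GoLoco peptide in 10 mM Tris pH 7.5, 150 mM NaCl, 0.1 mM GDP, 0.05% NP40, 10 min at room temperature with compound.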

[13] = target: Pyruvate kinase (Leishmania mexicana) (UniProt Q27686); assay: qHTS Validation Assay for Inhibitors of Leishmania Mexicana Pyruvate Kinase (AID 945); conditions: purified L. mexicana pyruvate kinase, enzyme activity, E451W mutant enzyme; series mostly up to 57.5 µM
Outline: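 Mutant LmPYK (E451W), 0.2 nM, plus 0.5 mM PEP and 0.1 mM ADP in 50 mM imidazole pH 7.2 containing 0.01% Tween 20 and 0.05% BSA. Incubated 1 h at room temperature; luminescence via PKLight, normalized to DMSO.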

[14] = target: Pyruvate kinase PKM (Homo sapiens) (UniProt P14618); assay: qHTS Assay for Activators of Human Muscle Pyruvate Kinase (AID 954; active = well fitted curve in the direction sought with a large enough effect, not every such curve was filed as active); conditions: purified human muscle pyruvate kinase, luciferase-coupled luminescence, 1 h; series mostly up to 57.5 µM
Outline: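 Luminescence from a luciferase ATP-detection/stop reagent reported PKM2 activity. Reactions contained 0.1 nM purified human enzyme, 0.5 mM PEP, 0.1 mM ADP and 7 mM MgCl2 at pH 7.2, run 1 h at RT.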

[15] = target: Alpha-galactosidase A (Homo sapiens) (UniProt P06280); assay: Counterscreen for Glucocerebrosidase Inhibitors: qHTS Assay for Human alpha-Galactosidase at pH 4.5 (AID 992); conditions: purified enzyme, fluorogenic substrate; series mostly up to 76.9 µM
Outline: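 Enzyme at 2 nM final was combined with compound (0.7 nM to 77 uM) and 80 uM 4-methylumbelliferyl alpha-D-galactopyranoside in 50 mM citric acid, 0.005% Tween-20, pH 4.5. After 20 min at room temperature, fluorescence was read (Ex 365/Em 440 nm); AC50 came from Hill fits.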

[16] = target: Cytochrome P450 3A4 (Homo sapiens) (UniProt P08684); assay: qHTS Assay for Inhibitors and Substrates of Cytochrome P450 3A4 (AID 884); conditions: recombinant CYP3A4, Luciferin-PPXE luminescence; series mostly up to 57.1 µM; note: nearly all actives have a fitted effect of over 50% in size; note: potency is the fitted concentration of half-maximal effect
Outline: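 20 nM human CYP3A4 with 25 uM Luciferin-PPXE (at KM) in 200 mM KPO4, preincubated 10 min with compound; NADPH regeneration started a 60 min RT reaction. Luciferin detected by luminescence, normalized to 57 uM ketoconazole as full inhibition.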

[17] = qHTS for Inhibitors of Plasmodium falciparum (CP250) proliferation (AID 504320); conditions: P. falciparum CP250 in erythrocytes, SYBR Green DNA, 72 h; series mostly up to 6.7 µM
Outline: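 Erythrocytes infected with P. falciparum line (0.3% parasitemia, 2.5% hematocrit final) incubated with compounds 72 h at 37 °C, 5% CO2; SYBR Green lysis buffer added, fluorescence read next day. Normalized to 0.29 uM artemisinin and DMSO.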

[18] = target: Cytochrome P450 2C9 (Homo sapiens) (UniProt P11712); assay: qHTS Assay for Inhibitors and Substrates of Cytochrome P450 2C9 (AID 883); conditions: recombinant CYP2C9, luciferin-H luminescence, 60 min; series mostly up to 57.1 µM; note: nearly all actives have a fitted effect of over 60% in size; note: potency is the fitted concentration of half-maximal effect
Outline: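 CYP2C9 deoxyluciferin hydroxylation, 37C, 60 min with NADPH regeneration; 10nM enzyme, 100uM Luciferin-H (KM). Glo detection reagent stopped reaction; luminescence normalized to sulphaphenazole (57uM) full inhibition.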

[19] = measured here: PEO1 parental Z-AUC

Cytochrome P450 3A4 (Homo sapiens), sequence (P08684 whole entry, looked up): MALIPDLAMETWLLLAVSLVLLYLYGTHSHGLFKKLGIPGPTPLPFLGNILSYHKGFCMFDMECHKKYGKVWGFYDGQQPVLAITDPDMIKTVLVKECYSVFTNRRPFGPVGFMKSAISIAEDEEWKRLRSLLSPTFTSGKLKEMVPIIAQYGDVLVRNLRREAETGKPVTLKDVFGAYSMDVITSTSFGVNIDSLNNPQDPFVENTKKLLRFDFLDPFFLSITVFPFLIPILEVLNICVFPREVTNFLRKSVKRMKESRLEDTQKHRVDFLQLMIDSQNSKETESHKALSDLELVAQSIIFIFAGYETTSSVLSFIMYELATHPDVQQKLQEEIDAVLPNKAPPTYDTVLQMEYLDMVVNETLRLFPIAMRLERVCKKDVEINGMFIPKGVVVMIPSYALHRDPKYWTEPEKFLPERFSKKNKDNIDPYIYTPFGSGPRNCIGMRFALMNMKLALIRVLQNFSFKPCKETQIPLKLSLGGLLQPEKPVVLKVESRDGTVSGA
3',5'-cyclic-AMP phosphodiesterase 4B (Homo sapiens), sequence (Q07343 whole entry, looked up): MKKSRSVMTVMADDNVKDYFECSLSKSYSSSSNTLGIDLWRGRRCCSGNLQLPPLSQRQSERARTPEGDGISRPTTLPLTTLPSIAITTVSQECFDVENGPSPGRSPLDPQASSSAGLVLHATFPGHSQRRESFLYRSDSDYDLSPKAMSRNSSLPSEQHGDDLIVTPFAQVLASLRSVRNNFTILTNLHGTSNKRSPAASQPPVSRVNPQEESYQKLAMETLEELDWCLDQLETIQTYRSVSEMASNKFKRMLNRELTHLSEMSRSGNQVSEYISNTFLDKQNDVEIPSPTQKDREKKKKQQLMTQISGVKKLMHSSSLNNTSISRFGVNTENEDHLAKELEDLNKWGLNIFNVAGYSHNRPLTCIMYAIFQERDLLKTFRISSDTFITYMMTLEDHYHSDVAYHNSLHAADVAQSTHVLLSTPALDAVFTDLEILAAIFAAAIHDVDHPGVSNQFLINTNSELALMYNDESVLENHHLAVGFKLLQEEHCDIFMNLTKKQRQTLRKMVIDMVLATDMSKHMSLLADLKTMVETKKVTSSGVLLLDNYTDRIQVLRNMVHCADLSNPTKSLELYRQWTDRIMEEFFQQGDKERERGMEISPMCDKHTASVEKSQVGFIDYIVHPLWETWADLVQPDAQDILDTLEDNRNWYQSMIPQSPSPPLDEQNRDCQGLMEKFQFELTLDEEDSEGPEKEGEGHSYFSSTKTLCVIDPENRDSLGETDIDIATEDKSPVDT
Cytochrome P450 1A2 (Homo sapiens), sequence (P05177 whole entry, looked up): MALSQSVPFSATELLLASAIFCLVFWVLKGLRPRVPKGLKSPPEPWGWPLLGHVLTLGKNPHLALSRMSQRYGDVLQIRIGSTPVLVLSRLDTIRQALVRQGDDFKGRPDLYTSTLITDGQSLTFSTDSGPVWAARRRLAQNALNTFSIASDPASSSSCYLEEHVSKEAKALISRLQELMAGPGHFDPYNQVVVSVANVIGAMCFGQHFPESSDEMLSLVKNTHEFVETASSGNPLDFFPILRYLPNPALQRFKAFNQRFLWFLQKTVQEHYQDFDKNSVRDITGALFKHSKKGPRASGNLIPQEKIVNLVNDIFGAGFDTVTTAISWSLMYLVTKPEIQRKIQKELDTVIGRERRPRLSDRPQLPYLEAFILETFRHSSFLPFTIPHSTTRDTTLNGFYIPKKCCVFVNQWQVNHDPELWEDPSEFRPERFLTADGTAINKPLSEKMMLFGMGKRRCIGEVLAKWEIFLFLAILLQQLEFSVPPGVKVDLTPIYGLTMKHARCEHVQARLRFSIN
Cytochrome P450 2D6 (Homo sapiens), sequence (P10635 whole entry, looked up): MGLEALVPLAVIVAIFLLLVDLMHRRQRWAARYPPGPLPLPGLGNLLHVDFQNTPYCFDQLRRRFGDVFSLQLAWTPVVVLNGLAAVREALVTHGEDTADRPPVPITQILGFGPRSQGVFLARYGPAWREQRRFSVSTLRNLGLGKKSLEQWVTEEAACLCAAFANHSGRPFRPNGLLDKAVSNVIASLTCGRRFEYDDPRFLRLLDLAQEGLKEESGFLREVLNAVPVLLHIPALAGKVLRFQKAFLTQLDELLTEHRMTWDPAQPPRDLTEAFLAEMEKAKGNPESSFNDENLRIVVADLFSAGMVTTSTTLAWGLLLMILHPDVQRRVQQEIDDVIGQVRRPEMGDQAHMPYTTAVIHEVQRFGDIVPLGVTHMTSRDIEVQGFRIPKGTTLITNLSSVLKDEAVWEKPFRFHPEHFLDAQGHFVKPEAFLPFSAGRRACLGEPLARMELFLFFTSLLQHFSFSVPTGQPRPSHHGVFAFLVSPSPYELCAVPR
Glutathione peroxidase 1 (Homo sapiens), sequence (P07203 whole entry, looked up): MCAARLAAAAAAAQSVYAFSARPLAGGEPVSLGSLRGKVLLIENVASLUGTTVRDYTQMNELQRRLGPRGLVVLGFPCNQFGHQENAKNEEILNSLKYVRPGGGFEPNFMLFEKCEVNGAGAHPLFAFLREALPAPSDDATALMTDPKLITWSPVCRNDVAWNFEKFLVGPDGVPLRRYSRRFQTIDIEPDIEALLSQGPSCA
Pyruvate kinase PKM (Homo sapiens), sequence (P14618 whole entry, looked up): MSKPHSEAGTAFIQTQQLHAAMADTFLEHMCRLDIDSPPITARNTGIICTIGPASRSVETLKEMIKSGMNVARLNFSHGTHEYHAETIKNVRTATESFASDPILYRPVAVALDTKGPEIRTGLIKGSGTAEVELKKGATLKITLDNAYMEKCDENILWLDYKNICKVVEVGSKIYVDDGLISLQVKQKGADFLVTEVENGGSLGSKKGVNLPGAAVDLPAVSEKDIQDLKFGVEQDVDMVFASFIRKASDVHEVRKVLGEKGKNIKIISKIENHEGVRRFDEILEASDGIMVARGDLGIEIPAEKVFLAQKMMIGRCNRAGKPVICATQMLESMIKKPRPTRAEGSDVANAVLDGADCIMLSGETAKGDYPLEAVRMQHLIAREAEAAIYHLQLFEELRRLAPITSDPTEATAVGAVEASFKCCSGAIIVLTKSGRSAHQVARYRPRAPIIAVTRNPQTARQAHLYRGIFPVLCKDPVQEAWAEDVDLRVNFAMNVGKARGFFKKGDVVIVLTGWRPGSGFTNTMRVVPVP
Guanine nucleotide-binding protein G(i) subunit alpha-1 (Homo sapiens), sequence (P63096 whole entry, looked up): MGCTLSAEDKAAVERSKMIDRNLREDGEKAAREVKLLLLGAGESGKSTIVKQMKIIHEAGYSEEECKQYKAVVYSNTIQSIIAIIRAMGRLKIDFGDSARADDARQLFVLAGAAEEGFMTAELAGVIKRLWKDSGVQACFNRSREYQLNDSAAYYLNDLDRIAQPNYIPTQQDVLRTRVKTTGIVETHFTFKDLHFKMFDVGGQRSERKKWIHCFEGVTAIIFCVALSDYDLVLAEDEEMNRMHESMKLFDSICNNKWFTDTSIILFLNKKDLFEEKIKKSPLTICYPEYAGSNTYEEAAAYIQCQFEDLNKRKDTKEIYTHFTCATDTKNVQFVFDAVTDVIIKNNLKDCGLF
Pyruvate kinase (Leishmania mexicana), sequence (Q27686 2-499 E452W): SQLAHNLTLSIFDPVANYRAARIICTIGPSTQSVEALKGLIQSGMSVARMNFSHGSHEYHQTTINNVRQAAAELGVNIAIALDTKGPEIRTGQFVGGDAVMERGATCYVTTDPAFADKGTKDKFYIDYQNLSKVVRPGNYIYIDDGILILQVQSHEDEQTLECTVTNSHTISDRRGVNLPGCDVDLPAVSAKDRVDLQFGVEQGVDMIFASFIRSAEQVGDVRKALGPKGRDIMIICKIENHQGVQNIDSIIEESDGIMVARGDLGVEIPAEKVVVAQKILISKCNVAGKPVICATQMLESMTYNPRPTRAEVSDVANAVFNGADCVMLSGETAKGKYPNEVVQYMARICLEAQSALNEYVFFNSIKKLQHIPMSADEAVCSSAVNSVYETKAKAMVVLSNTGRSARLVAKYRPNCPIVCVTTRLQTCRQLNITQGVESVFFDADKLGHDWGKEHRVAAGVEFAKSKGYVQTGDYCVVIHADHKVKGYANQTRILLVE
Cytochrome P450 2C9 (Homo sapiens), sequence (P11712 whole entry, looked up): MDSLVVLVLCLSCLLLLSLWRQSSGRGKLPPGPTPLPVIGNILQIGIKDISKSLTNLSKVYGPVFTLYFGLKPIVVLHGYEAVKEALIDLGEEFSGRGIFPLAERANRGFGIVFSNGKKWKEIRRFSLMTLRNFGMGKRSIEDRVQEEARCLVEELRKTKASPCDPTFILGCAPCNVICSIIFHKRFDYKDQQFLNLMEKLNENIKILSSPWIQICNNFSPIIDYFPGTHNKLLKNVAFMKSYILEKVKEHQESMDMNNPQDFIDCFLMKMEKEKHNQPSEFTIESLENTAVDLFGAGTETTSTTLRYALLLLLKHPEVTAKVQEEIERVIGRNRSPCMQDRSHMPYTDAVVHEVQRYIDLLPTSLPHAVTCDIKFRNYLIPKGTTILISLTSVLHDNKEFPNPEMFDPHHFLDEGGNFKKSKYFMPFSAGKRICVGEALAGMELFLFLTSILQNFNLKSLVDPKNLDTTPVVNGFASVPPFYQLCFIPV
Alpha-galactosidase A (Homo sapiens), sequence (P06280 whole entry, looked up): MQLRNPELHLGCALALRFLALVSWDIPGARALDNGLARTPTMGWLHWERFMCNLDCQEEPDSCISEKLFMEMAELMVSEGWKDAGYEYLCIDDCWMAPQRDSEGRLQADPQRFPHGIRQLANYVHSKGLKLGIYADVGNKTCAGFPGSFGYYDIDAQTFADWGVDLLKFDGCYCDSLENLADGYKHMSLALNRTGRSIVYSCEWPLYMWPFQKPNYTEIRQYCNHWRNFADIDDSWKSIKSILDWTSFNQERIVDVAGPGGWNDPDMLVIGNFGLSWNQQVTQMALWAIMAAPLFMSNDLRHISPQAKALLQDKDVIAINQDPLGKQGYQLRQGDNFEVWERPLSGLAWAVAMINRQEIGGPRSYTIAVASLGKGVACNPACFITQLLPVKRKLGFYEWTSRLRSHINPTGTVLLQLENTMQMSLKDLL

COC(=O)[C@@H]1[C@@H]2C[C@H]3c4[nH]c5ccccc5c4CCN3C[C@@H]2CC[C@@H]1O
activity change, negative = inhibition ([1]; at 7.69 µM (top of the series)): -0.0828% (inactive) | activity change, negative = inhibition ([1]; at 17.2 µM (top of the series)): 0.544% (inactive) and 5.73% (inactive) and 0.793% (inactive) | activity change, negative = inhibition ([2]; at 7.69 µM (top of the series)): -0.996% (inactive) | activity change, negative = inhibition ([2]; at 17.2 µM (top of the series)): -15% (inactive) and 0.703% (inactive) and 5.17% (inactive) | activity, negative = inhibition ([3]; at 7.69 µM (top of the series)): 0.353% (inactive) | activity, negative = inhibition ([3]; at 17.2 µM (top of the series)): 5.5% (inactive) and -1.53% (inactive) and 0.108% (inactive) | Potency [4]: inactive

COc1cc(N)c(Cl)cc1C(=O)OCCCN1CCCCC1
Potency [5]: inactive | Potency [4]: inactive | Potency [6]: inactive

CC(C)(C)n1nc(-c2cccc3ccccc23)c2c(N)ncnc21
Potency [7]: inactive

Nc1ncnc(Nc2ccc(OCc3ccccc3)c(Cl)c2)c1/C=N/OCCN1CCOCC1
Potency [8]: 16.6 µM (active) | Potency [9]: 8.33 µM (active) | Potency [7]: inactive | Z-AUC [10]: -0.0964 (inactive) | Z-AUC [10, 19]: 0.0883 | Z-AUC ([10]; measured here: PEO4 Z-AUC): -0.311

O=S(=O)(c1cccc2cnccc12)N1CCNCC1
Potency [6]: inactive

CC1(C)CO[C@H](CC(=O)O)CN1
Potency [4]: inactive | Potency [11]: 0.0063 µM (active)

Clc1ccc(-c2nc3sccn3c2/C=N/OCc2ccc(Cl)c(Cl)c2)cc1
Potency [8]: inactive | Potency [9]: inactive | Potency [7]: inactive | Z-AUC [10]: 1.14 (inactive) | Z-AUC [10, 19]: 1.09 | Z-AUC ([10]; measured here: PEO4 Z-AUC): 1.23

CC1=C(\C=C/C(C)=C/C=C\C(C)=C\C(=O)O)C(C)(C)CCC1
activity change, negative = inhibition ([1]; at 17.2 µM (top of the series)): -3.06% (inactive) and -11.4% (inactive) | activity change, negative = inhibition ([1]; at 38 µM (top of the series)): -26.4% (inactive) and 3.96% (inactive) | Potency [5]: inactive and 20 µM (active) | activity change, negative = inhibition ([2]; at 38 µM (top of the series)): 4.1% (inactive) | Potency [4]: inactive | outcome [12]: inactive | Potency [6]: inactive | Potency [11]: inactive and 2 µM (active) | Potency [13]: inactive | outcome [14]: inactive | outcome [15]: inactive

CC[C@@H](C)[C@H]1O[C@]2(CC[C@@H]1C)C[C@@H]1C[C@H](C/C=C(/C)[C@H](O[C@@H]3C[C@H](OC)[C@H](O[C@@H]4C[C@H](OC)[C@@H](O)[C@H](C)O4)[C@H](C)O3)[C@@H](C)/C=C\C=C3CO[C@@H]4[C@H](O)C(C)=C[C@@H](C(=O)O1)[C@]34O)O2 (tested in a mixture with another compound)
Potency [5]: inactive | Potency [4]: inactive

CCN(CC)CCCCC1CCN(CC(=O)N2c3ccccc3C(=O)Nc3cccnc32)CC1
Potency [16]: inactive

NS(=O)(=O)c1cccc2c1c([N+](=O)[O-])cc1[nH]c(=O)c(=O)[nH]c12
Potency [5]: inactive

COC(=O)C1=C(C(=O)OC)[C@@H]2N(C)c3ccccc3[C@@]23C[C@@H](C(=O)OC)N(C(=O)Nc2cccc(C#N)c2)C3=N1
Potency [17]: inactive

COC(=O)C1=C(C)N(Cc2ccco2)C(=O)NC1c1ccco1 (centres undefined)
Potency [17]: inactive

COc1ccc2c(c1)O[C@@H](c1ccc3c(c1)OCO3)[C@H](OC(=O)Nc1ccc(OC(F)F)cc1)C2=O
Potency [17]: inactive

COc1cccc([C@@H]2[C@@H](C)CC[C@@H]3C(=O)NC[C@H](O)CN32)c1
Potency [17]: inactive

CC1(OC(=O)C2CCCC2)C(=O)C=C2C=C(c3ccsc3)N(C(CO)CO)C=C2C1=O (centres undefined)
Potency [17]: inactive

COC(=O)c1ccc(CN2C(=O)[C@]3(OCCC=C[C@@H]3C)c3c(Br)cccc32)cc1
Potency [17]: inactive

OC[C@H]1O[C@H](C#Cc2ccccc2)C=C[C@H]1O
Potency [17]: inactive

COCC=CC1=CC2=CC(=O)C(C)(OC(=O)c3cnc4ccccc4n3)C(=O)C2=CN1CCCCO (centres undefined)
Potency [17]: inactive

CCCCC1=CC2=C(c3ccco3)C(=O)C(C)(OC(=O)c3ccc(OC)cc3)C(=O)C2=CN1Cc1ccco1 (centres undefined)
Potency [17]: inactive

COc1ccc([C@]23Cc4cc(C#N)ccc4[C@H](O2)c2c(c4ccc(OC)cc4oc2=O)O3)cc1
Potency [17]: inactive

COc1cccc(CO[C@H]2C=C[C@@H](c3ccccc3)O[C@H]2CO)c1
Potency [17]: inactive

CCCCCCCC/C=C\CCCCCCCC(=O)N[C@@H](CO)Cc1ccc(O)cc1
Potency [18]: inactive | Potency [6]: inactive | Potency [11]: 0.126 µM (active)

O=C1N[C@H](Cc2ccccc2)C(=O)N1Cc1cccc2ccccc12
Potency [17]: inactive

COc1cccc([C@H](O)Cn2cc(-c3ccc(CON=C(C)C)cc3)nn2)c1
Potency [17]: inactive

COc1ccc(COC(=O)NN=C2C[C@@H](O)[C@@H](O)[C@@H]3[C@H]4C(=O)N(c5ccc(F)cc5F)C(=O)[C@@H]4CC[C@H]23)cc1
Potency [17]: inactive

COc1cccc(NC(=O)/C=C\c2ccc(Cl)cc2)c1
Potency [5]: 1 µM (active) | Potency [18]: 10 µM (active) | Potency [16]: 12.6 µM (active) | Potency [6]: inactive | Potency [11]: inactive

O=C(Oc1ccccc1)[C@H]1O[C@H]1c1ccccc1
Potency [17]: inactive
